Screen size: about 310,000 compounds; about 2,200 (0.71%) showed an effect of 50% or more. The effect is printed as a negative number. This is one part of a sample in which strong results are shown more often than they occur.

For this experiment, the target named is human ether-à-go-go-related gene (hERG) potassium channel (human, UniProt Q12809). The experiment is described as follows: primary screen, population patch clamp on CHO cells stably expressing hERG; higher = less effect of the substance. As to the method: Briefly, Chinese hamster ovary (CHO) cells stably expressing the hERG channel were dislodged from tissue culture flasks and dispensed into PPC plates. […] During the recording, background leak currents were estimated by a 100 ms step to -80 mV from an initial holding potential of -70 mV and subtracted from the subsequent current measurement. The campaign was conducted in two phases using slight differences in recording protocol. In the first phase, the initial voltage pulse used a 100 ms step to -30 mV from a holding potential of -70 mV, a 2 s conditioning step to +25 mV, and a 2 s test step to -30 mV. During the second phase of the screen, the potential during the conditioning step was raised to +45 mV. In both phases of the campaign, a secondary voltage pulse was applied using the same parameters as the second phase initial pulse. The initial and secondary pulses were applied in the absence of compound, and upon application of 1 μM and 10 μM test concentrations. Small molecule effects on hERG current density were quantified by […].
Sequence of human ether-à-go-go-related gene (hERG) potassium channel (Q12809 whole entry, looked up): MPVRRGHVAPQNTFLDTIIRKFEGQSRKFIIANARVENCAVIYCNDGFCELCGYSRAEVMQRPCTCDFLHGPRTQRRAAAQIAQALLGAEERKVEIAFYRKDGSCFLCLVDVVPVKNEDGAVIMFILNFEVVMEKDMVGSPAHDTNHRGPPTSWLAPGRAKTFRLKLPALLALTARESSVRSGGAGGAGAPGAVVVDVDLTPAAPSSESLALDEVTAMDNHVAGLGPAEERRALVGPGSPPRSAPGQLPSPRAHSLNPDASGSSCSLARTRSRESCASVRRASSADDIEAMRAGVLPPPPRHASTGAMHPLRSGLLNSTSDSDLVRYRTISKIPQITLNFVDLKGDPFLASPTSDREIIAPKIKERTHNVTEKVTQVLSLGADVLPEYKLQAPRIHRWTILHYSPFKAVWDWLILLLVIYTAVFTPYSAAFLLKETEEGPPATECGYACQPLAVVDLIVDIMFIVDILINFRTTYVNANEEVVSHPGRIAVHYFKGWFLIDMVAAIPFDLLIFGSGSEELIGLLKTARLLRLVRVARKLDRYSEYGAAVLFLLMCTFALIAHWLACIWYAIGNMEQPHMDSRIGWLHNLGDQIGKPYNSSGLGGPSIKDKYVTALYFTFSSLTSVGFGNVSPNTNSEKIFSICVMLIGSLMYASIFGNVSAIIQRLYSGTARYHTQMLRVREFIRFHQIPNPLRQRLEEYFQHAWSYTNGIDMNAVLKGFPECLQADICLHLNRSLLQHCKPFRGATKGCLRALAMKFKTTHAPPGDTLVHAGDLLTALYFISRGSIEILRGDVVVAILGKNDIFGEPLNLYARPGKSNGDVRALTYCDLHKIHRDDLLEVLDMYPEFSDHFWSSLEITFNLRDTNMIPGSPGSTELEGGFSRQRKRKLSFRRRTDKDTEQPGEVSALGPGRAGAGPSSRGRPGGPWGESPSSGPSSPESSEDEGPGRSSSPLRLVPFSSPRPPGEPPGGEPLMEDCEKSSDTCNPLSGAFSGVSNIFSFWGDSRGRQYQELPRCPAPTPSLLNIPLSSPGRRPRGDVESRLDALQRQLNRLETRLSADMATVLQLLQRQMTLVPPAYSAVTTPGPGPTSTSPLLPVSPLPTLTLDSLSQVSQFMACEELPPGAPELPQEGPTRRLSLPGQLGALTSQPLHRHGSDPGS
Take `Cc1cn(COC/C=C/c2ccccc2)c(=O)[nH]c1=O`: the “hERG current change (%, negative = inhibition) at 1uM” value worked out at 7.16%.
On to `O=C(CCS(=O)(=O)c1cccs1)Nc1ccc(C(=O)NC2CCN(Cc3ccccc3)CC2)cc1`, for which the “hERG current change (%, negative = inhibition) at 1uM” value is 7.84%.
Turning to `Cc1ccc(C(=O)Nc2nc3nc(-c4ccccc4)cc(=O)n3[nH]2)cc1`, the “hERG current change (%, negative = inhibition) at 1uM” value is reported as 14.5%.
Consider `CC(C)Cc1cc(CN2CCCC(CO)(Cc3cccc(Cl)c3)C2)[nH]n1` (centres unmarked), for which the “hERG current change (%, negative = inhibition) at 1uM” value turned out to be -14.7%.
For the molecule `CCOc1ccccc1NC(=O)c1ccc(OCC)c([N+](=O)[O-])c1`, the “hERG current change (%, negative = inhibition) at 1uM” value was 1.13%.
Regarding `O=C(Nc1ccccc1SCC1CSc2nc3ccccc3c(=O)n21)c1cccc(Cl)c1` (centres unmarked), the “hERG current change (%, negative = inhibition) at 1uM” value is given as -49.6%.
In the case of `Cc1cccc(OCC(=O)N2CCOCC2)c1`, the “hERG current change (%, negative = inhibition) at 1uM” value is listed as 17.1%.
For the molecule `CC1CCCCN1CCNC(=O)CC1Oc2ccccc2NC1=O` (centres unmarked), the “hERG current change (%, negative = inhibition) at 1uM” value is 5.21%.
As to `Cn1cc(Cl)c(-c2n[nH]c(=S)n2-c2ccccc2)n1`, the “hERG current change (%, negative = inhibition) at 1uM” value is reported as 14%.
Take `Brc1cc2c(cc1Br)OCCOCCOCCOCCO2`: the “hERG current change (%, negative = inhibition) at 1uM” value was -38.2%.
Consider `Cc1nc2c(ccc3nc(NC(=O)c4ccc5c(c4)OCCO5)sc32)s1`, for which the “hERG current change (%, negative = inhibition) at 1uM” value is recorded as -86.6%.
Regarding `CCOc1ccc(NC(=O)CN(C)C(=O)CSCc2ccc(C)cc2)cc1OCC`, the “hERG current change (%, negative = inhibition) at 1uM” value worked out at -1.27%.
`COc1ccc(CCn2c(=N)c(C(=O)N3CCN(C)CC3)cc3c(=O)n4ccccc4nc32)cc1`: the “hERG current change (%, negative = inhibition) at 1uM” value turned out to be -2.76%.
In the case of `O=C(N/C(=C\c1cccs1)C(=O)N1CCOCC1)c1cccs1`, the “hERG current change (%, negative = inhibition) at 1uM” value is listed as 6.69%.
For `COCCNC(=O)C(c1cccs1)N(C(=O)Cn1nnc2ccccc21)c1ccccc1` (centres unmarked), the “hERG current change (%, negative = inhibition) at 1uM” value was 2.32%.
In the case of `Cc1ccc(SCC(=O)Nc2ccc(N3CCN(C)CC3)c(F)c2)c(C)c1`, the “hERG current change (%, negative = inhibition) at 1uM” value is -47.8%.
Then `COCCn1c(C)cc(C(=O)CSc2nnnn2C2CCCC2)c1C`, with -58.4%; and `CCn1c(SCC(=O)Nc2nc(C)c(C)s2)nnc1-c1cccs1`, with -62.5%; and `CN(CC(=O)Nc1cccc(S(=O)(=O)NC2=NCCCCC2)c1)Cc1ccc(C(C)(C)C)cc1.O=C(O)C(=O)O`, with 12.9%.
Then `CNC(C)Cc1ccccc1Sc1ccc(O)cc1.Cl` (centres unmarked), with -21.1%.
For the molecule `CCOc1ccc(OCCNC2CCCC2)cc1`, the “hERG current change (%, negative = inhibition) at 1uM” value is recorded as 2.09%.
Turning to `COCC1CCCN(C(=O)c2ccc3oc(C(C)C)nc3c2)C1` (centres unmarked), the “hERG current change (%, negative = inhibition) at 1uM” value is on record as 9.33%.
For `CCN(C(=O)CSc1nc2ccccc2c(=O)n1-c1ccc(C)cc1)C1CCS(=O)(=O)C1` (centres unmarked), the “hERG current change (%, negative = inhibition) at 1uM” value was 1.16%.
On to `O=C(NCCN1CCN(C(=O)c2ccc([N+](=O)[O-])cc2)CC1)C(=O)NCc1ccccc1`, for which the “hERG current change (%, negative = inhibition) at 1uM” value is recorded as -85.9%.
With `Cn1cc(CN2CCc3c([nH]c4ccccc34)C2C(C)(C)C)cn1` (centres unmarked), the “hERG current change (%, negative = inhibition) at 1uM” value was -3.25%.
Consider `CCCc1[nH]n(-c2ccc([N+](=O)[O-])cc2)c(=O)c1C=NCCCn1ccnc1`, for which the “hERG current change (%, negative = inhibition) at 1uM” value is reported as -50.1%.
For the molecule `COc1ccc(CN2CCN(Cc3c[nH]c4ccccc34)CC2)cc1.O=C(O)C(=O)O`, the “hERG current change (%, negative = inhibition) at 1uM” value was -27.2%.
For `CCCn1c2ccccc2c2cnn(CC(=O)N3CCN(C4CCCCC4)CC3)c(=O)c21`, the “hERG current change (%, negative = inhibition) at 1uM” value is on record as -68.5%.
As for `O=C(NCc1ccccc1Cl)C1CCN(S(=O)(=O)c2ccc(-n3cnnn3)cc2)CC1`, the “hERG current change (%, negative = inhibition) at 1uM” value is on record as -3.01%.
On to `Cc1ccccc1C(=O)N1CCC(C(=O)Nc2ccc(C)c(S(=O)(=O)N3CCCCC3)c2)CC1`, for which the “hERG current change (%, negative = inhibition) at 1uM” value worked out at 2.28%.
In the case of `COC(=O)c1cc(Br)c(=O)n(-c2ccc(OC)cc2)c1`, the “hERG current change (%, negative = inhibition) at 1uM” value turned out to be 5.39%.
On to `Clc1ncc(CSc2ccccc2)s1`, for which the “hERG current change (%, negative = inhibition) at 1uM” value is recorded as 5.7%.
As to `O=C(Nc1ccccc1N1CCCC1)c1ccccc1F`, the “hERG current change (%, negative = inhibition) at 1uM” value came out at 6.48%.
As for `C=CC[N+]1(CC=C)CCOCC1.[Br-]`, the “hERG current change (%, negative = inhibition) at 1uM” value was 34.2%.
`CCOC(=O)C1CCCN(c2nc(C)nc3c2oc2ccccc23)C1.Cl` (centres unmarked): the “hERG current change (%, negative = inhibition) at 1uM” value was found to be 8.69%.
Consider `O=C(Nc1ccc(F)cc1)C1CCN(C(=O)c2ccc([N+](=O)[O-])cc2)CC1`, for which the “hERG current change (%, negative = inhibition) at 1uM” value is 11.5%.
Turning to `Clc1ccccc1Cc1noc(CN2CCCCC2CCc2ccccn2)n1` (centres unmarked), the “hERG current change (%, negative = inhibition) at 1uM” value is recorded as -3.35%.
For the molecule `COc1ccc(C(=O)NC2CC2)cc1OC1CCN(Cc2ccc(F)cc2Cl)CC1`, the “hERG current change (%, negative = inhibition) at 1uM” value was -62%.
On to `c1cc2c3c(cccc3c1)C(N1CCOCC1)=N2`, for which the “hERG current change (%, negative = inhibition) at 1uM” value was -0.83%.
As for `COc1ccc(N2CCN(C(=O)C3CCCN(S(=O)(=O)c4cccc5cccnc45)C3)CC2)cc1` (centres unmarked), the figure is 5.91%; as for `CCOC(=O)C1(CCOc2ccccc2)CCN(Cc2ccc(F)c(OC)c2)CC1`, 5.6%; as for `Cc1ccc(S(=O)(=O)N2CCCCC2)cc1NC(=O)COC(=O)Cc1c(F)cccc1Cl`, 14.5%.
As for `COc1cc(/C=N/Nc2nc3ccccc3[nH]2)cc(Br)c1OCC(=O)N(C)C`, the “hERG current change (%, negative = inhibition) at 1uM” value is 0.153%.
Regarding `COc1ccc(/C=C(\NC(=O)c2ccc(Cl)cc2)C(=O)NCCCn2ccnc2)cc1OC`, the “hERG current change (%, negative = inhibition) at 1uM” value is reported as 9.45%.
As for `C/C(N)=C(\C#N)C(=O)NCc1ccccn1`, the “hERG current change (%, negative = inhibition) at 1uM” value stood at 10.9%.
As to `Cc1ccc(Cl)cc1N1CCN(S(=O)(=O)c2cnc[nH]2)CC1`, the “hERG current change (%, negative = inhibition) at 1uM” value was 1.64%.
As for `Cn1c(Nc2ccccc2)nc2ccccc21`, the figure is 8.25%; as for `N#Cc1ccc(C2=CC(=O)C[C@H](c3ccc(F)cc3)C2)cc1`, -61.4%; as for `CCOc1ccc(N(C(=O)CNS(=O)(=O)c2ccccc2)C(CC)C(=O)NCc2ccco2)cc1` (centres unmarked), 4.35%.
`Cc1cc(C)c2cc(C(=O)N3CCC(N4CCCCC4)CC3)[nH]c2c1`: the “hERG current change (%, negative = inhibition) at 1uM” value is recorded as -58.8%.
As for `Cc1ccc(OCC(=O)N2CCN(C(=O)c3ccc([N+](=O)[O-])cc3)CC2)cc1`, the figure is -19.5%.
As to `O=C(c1cc2ccccc2oc1=O)N1CCN(C(=O)C2CCCO2)CC1` (centres unmarked), the “hERG current change (%, negative = inhibition) at 1uM” value is 4.25%.
Regarding `Cc1cccn2c(=O)c3cc(C(=O)NCCN4CCOCC4)c(=N)n(CCCN4CCOCC4)c3nc12`, the “hERG current change (%, negative = inhibition) at 1uM” value amounted to 16.7%.
`Cn1c(-c2ccccc2)cnc1NCc1ccc(-c2ccccc2)cc1.O=C(O)C(=O)O`: the “hERG current change (%, negative = inhibition) at 1uM” value is 11%.
Then `O=C1NC(=O)C(CCc2ccncc2)(CCc2ccncc2)C(=O)N1Cc1ccc(F)cc1`, with -78.2%; and `CC1CCCC(C)N1CC(O)COc1ccc(Cl)cc1` (centres unmarked), with -57.6%.

The record behind these values is PMC4336329 (PLoS ONE, 2015).
